Laboratory results: PubChem BioAssay (NCI)
About 79,000 compounds went through this panel and 15% of them were active in at least one assay; those are over-represented in the sample as a whole. Activity calls are given as the source filed them. Rule as the data show it: active = growth inhibition above about 70%; inactive = the rest.

Key:
[1] = NCI Yeast Anticancer Drug Screen. Data for the rad50 strain (AID 155);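 also: 0% = growth of vehicle-only cultures of the same strain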; conditions: S. cerevisiae rad50 strain growth inhibition; at 50.0 µM; hits give high values
Method in brief: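 DNA repair mutant yeast, compound exposure, growth read-out; inhibition is taken relative to vehicle.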

[2] = NCI Yeast Anticancer Drug Screen. Data for the mec2-1 strain (AID 157); conditions: S. cerevisiae mec2-1 strain, at 50.0 µM, hits give high values
Method in brief: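 Mutant yeast (mec2-1) grown with compound; growth inhibition relative to vehicle control reported.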

[3] = NCI Yeast Anticancer Drug Screen. Data for the sgs1 mgt1 strain (AID 161);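 also: 0% = growth of cultures given vehicle only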; conditions: S. cerevisiae sgs1 mgt1 strain, at 50.0 µM, hits give high values
Method in brief: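 Percent growth inhibition was derived by comparing compound-exposed mutant yeast with vehicle-exposed cultures. The strain carries alterations in DNA damage repair.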

[4] = NCI Yeast Anticancer Drug Screen. Data for the cln2 rad14 strain (AID 165);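 also: 0% = growth equal to vehicle treated cultures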; conditions: S. cerevisiae cln2 rad14 strain, at 50.0 µM, hits give high values
Method in brief: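 Readout is yeast growth inhibition versus vehicle-treated controls, using a strain with cln2 and rad14 alterations exposed to compound.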

[5] = NCI Yeast Anticancer Drug Screen. Data for the bub3 strain (AID 167); conditions: S. cerevisiae bub3 mutant strain, at 50.0 µM, hits give high values
Method in brief: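 In this screen, a yeast mutant lacking normal mitotic checkpoint function is challenged with compound. Relative growth versus vehicle gives the inhibition value.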

[6] = NCI Yeast Anticancer Drug Screen. Data for the mlh1 rad18 strain (AID 175); conditions: S. cerevisiae mlh1 rad18 strain growth inhibition; at 50.0 µM; hits give high values
Method in brief: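 Genetically defined yeast (DNA repair-deficient) exposed to compounds; growth inhibition determined relative to vehicle.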

Measured: growth inhibition

C/C(=N/NC(N)=O)c1ccc([N+](=O)[O-])o1
inactive: [1] 29.9% | [2] 9.9% | [3] 30.8% | [4] 16.1% | [5] 14.9% | [6] 47.2%

CCC(c1ccc(OC)cc1)c1cc2c(cc1OCCO)OCO2 (stereo not drawn)
active: [1] 70.9% | [3] 81.7% | [6] 96.3%
inactive: [2] 66.3% | [4] 67.7% | [5] 58.1%

CC(=O)Oc1cc2c(cc1OC(C)=O)C1(C)CCC2(C)c2cc(OC(C)=O)c(OC(C)=O)cc21
inactive: [1] 1.6% | [2] 0.2% | [3] 3.6% | [4] 9.55% | [5] -2.7% | [6] 14.3%

O=C1Nc2c(cccc2-c2ccccc2)C(=O)C1(O)c1ccccc1 (stereo not drawn)
inactive: [1] -0.35% | [2] -1.2% | [3] -0.6% | [4] -9.8% | [5] -2.6% | [6] -3.95%

CC(C)(C)C1=CC(=O)C(C(C)(C)C)=CC1=O
inactive: [1] -2.35% | [2] 3.2% | [3] -17.2% | [4] -55% | [5] -7% | [6] 17.7%

Cc1ccccc1NC(=O)CC(=O)N1N=C(N(CCC#N)c2ccccc2Cl)CC1c1ccccc1 (stereo not drawn)
inactive: [1] 4.1% | [2] -10% | [3] -39.3% | [4] 16.4% | [5] -10.1% | [6] -8.3%

CCCCCCC(C#N)(CCN(C)C)c1ccccc1 (stereo not drawn)
inactive: [1] 15.4% | [2] 18.7% | [3] 14.3% | [4] -8% | [5] 50.1% | [6] 22.8%

O=C(O)c1ccc2c3ccc(C(=O)O)c4c(C(=O)O)ccc(c5ccc(C(=O)O)c1c25)c43
inactive: [1] -21.1% | [2] -33.5% | [3] -17.5% | [4] -0.25% | [5] -19.6% | [6] -19.1%

COc1cccc(N=NN2CCCC2)c1
inactive: [1] 16.2% | [2] 14.2% | [3] 17.8% | [4] 20.1% | [5] 7.15% | [6] 23.4%

Cc1ccc(N2CCN(c3ccc(C)cc3)C2=C2N(c3ccc(C)cc3)CCN2c2ccc(C)cc2)cc1
inactive: [2] 20.4% | [3] 56.5% | [4] 34.1% | [5] 37.1% | [6] 19.6%
active: [1] 78.5%

CCC(Cl)(c1ccccc1)C(O)C(=O)OC(C)C (stereo not drawn)
inactive: [1] 8% | [2] 2.65% | [3] 10.8% | [4] -2.35% | [5] -6.3% | [6] 11.8%

N#CC(C(=O)C(=O)Nc1cccc(C(F)(F)F)c1)c1c(Cl)cccc1Cl (stereo not drawn)
inactive: [1] 10.1% | [2] 11.6% | [3] 17.1% | [4] -35% | [5] -1.7% | [6] 2.15%

OC(Cc1ccc2ccccc2n1)(C(F)(F)Cl)C(F)(F)Cl
inactive: [1] -39% | [2] -55.2% | [3] -10.7% | [4] -9.7% | [5] -4.45% | [6] -31.1%

CC(=O)OCC1OC(n2nnc(CCl)c2CCl)C(OC(C)=O)C(OC(C)=O)C1OC(C)=O (stereo not drawn)
inactive: [1] 38.5% | [2] 8.7% | [3] 0.5% | [4] -3.15% | [5] -0.25% | [6] 8.45%

Fc1ccc(F)c(C2SCc3nc4ccccc4n32)c1 (stereo not drawn)
inactive: [1] 19.4% | [2] 19.1% | [3] 33.1% | [4] 25.1% | [5] 16.6% | [6] 24.6%

C/C=C/C(=O)OCCOc1ccccc1-c1ccccc1
inactive: [1] 15.5% | [2] 16.3% | [3] 4.35% | [4] -16.3% | [5] 25.2% | [6] 20.1%

Nc1nnc(CCC(=O)Nc2cccc(C(F)(F)F)c2)n1N
inactive: [1] 4.85% | [2] 5.6% | [3] 7.3% | [4] -27.9% | [5] 9.65% | [6] 1.55%

COC(=O)c1nc(=S)[nH]c(C(=O)OC)c1C(=O)c1cccnc1
inactive: [1] -4.3% | [2] 15.2% | [3] 17.4% | [4] 4.25% | [5] 39.4% | [6] 17.9%

Oc1cccnc1CN1CCOCC1
inactive: [1] -3.55% | [2] -14.3% | [3] -12.6% | [4] 8.8% | [5] -6.15% | [6] 6.95%

Cc1cc(N=Nc2ccc(N(C)C)cc2)ccn1
inactive: [1] 21.6% | [2] 7.2% | [3] 6.1% | [4] -52.8% | [5] 13.7% | [6] 0.9%

CC(=O)Oc1cc(C(C)C)c(OCCN(C)C)cc1C
inactive: [1] -0.15% | [2] 10.3% | [3] 0.45% | [4] -3.6% | [5] -0.5% | [6] -4.1%

O=C(Nc1nc(=S)[nH][nH]1)C(=O)C1C(=O)Nc2ccccc2S1=O (stereo not drawn)
inactive: [1] 3.45% | [2] -10.8% | [3] -4.2% | [4] 4% | [5] -20.9% | [6] -0.6%

Nc1[nH][nH]c(=O)c1N=Nc1ccccc1
inactive: [1] -7.75% | [2] -8.95% | [3] -1.15% | [4] -6.6% | [5] 8.4% | [6] 5.15%

COc1ccc(CCO)cc1
inactive: [1] 0.55% | [2] -36% | [3] -15.9% | [4] -10.2% | [5] -31.1% | [6] -33.2%

Nc1nnc2nc(CC(=O)c3ccc(F)cc3)c(CC(=O)c3ccc(F)cc3)nn12
inactive: [1] -3.6% | [2] 30.3% | [3] 6.6% | [4] -2.7% | [5] 1.2% | [6] 6.7%

CCOC(=O)/C(C#N)=C/c1cc(Br)c(O)c(OC)c1
inactive: [1] -12.3% | [2] -22% | [3] 25.4% | [4] -0.8% | [5] 6.25% | [6] 10.8%

O=C(O)C1(NO)CCCCC1
inactive: [1] -6.9% | [2] 6.7% | [3] -11.8% | [4] -9% | [5] -12.6% | [6] -5.4%

CCCCCC(=O)Oc1ccccc1OC
inactive: [1] -8.1% | [2] -5.55% | [3] 1.15% | [4] -29.4% | [5] -7.85% | [6] -7.9%

Cc1ccc(C(C)C)cc1NC(=O)c1cccc([N+](=O)[O-])c1
inactive: [1] -8.4% | [2] 6.9% | [3] 18.9% | [4] -7.1% | [5] 18.9% | [6] 8%

COC(=O)C(/C(=N\NC(N)=S)C(=O)Nc1ccccc1[N+](=O)[O-])c1cnc2ccccc2n1 (stereo not drawn)
inactive: [1] 5% | [2] -14.7% | [3] -8.55% | [4] 2.1% | [5] -19.1% | [6] -18.7%

CC(C(=O)C(=O)Nc1ccc(Cl)cc1)C(=O)c1ccc(Cl)cc1 (stereo not drawn)
inactive: [1] 1.25% | [2] -7.15% | [3] -2.85% | [4] -14.9% | [5] 5.15% | [6] -17.3%

CCOC(=O)c1ccccc1C(=O)c1ccccc1O
inactive: [1] -5.8% | [2] -18% | [3] -1.6% | [4] -0.45% | [5] -5.45% | [6] 18.4%

COC(=O)NC(C(F)(F)F)(C(F)(F)F)P1(=O)OCCCO1
inactive: [1] 54.5% | [2] 59.9% | [3] 26.3% | [4] 43% | [5] 54% | [6] 37.6%

COc1cccc(C(OC(=O)c2ccccc2)c2nncc3ccccc23)c1OC (stereo not drawn)
inactive: [1] 32.4% | [2] 11.8% | [3] 9.6% | [4] 5.9% | [5] 9.85% | [6] 5.8%

C/C(=N\O)c1cccs1
inactive: [1] 3.8% | [2] -4.05% | [3] -6% | [4] -8.9% | [5] -0.25% | [6] -1.4%

Nc1cc(=O)n(Cc2ccco2)c(=S)[nH]1
inactive: [1] 19.8% | [2] -16.6% | [3] 9.35% | [4] 2.75% | [5] -7.95% | [6] -8%

O=C1CC(c2ccccc2)=NN1c1ccccc1
inactive: [1] -8.3% | [2] -25.4% | [3] -5.55% | [4] 9.5% | [5] -23.8% | [6] 18.6%

NC1=NC(c2ccccc2)N=C(Nc2ccccc2)N1 (stereo not drawn)
inactive: [1] 37.2% | [2] 1.4% | [3] 16.4% | [4] -15% | [5] 15.2% | [6] 41.6%
